Screening data (PubChem BioAssay)
EBV LMP1 NFkB – EBV LMP1-driven NF-kappaB luciferase reporter inhibitors, primary screen, cell-based, luminescence, single point; LMP1-induced NF-kappaB luciferase reporter cells; inhibition, % at 12.5 µM; actives 0.69% (n = 350,000); AID 504558, 2011; in the data active = inhibition above about 41%;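 also: 0% = neutral control wells and 100% = reference inhibitor control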
HSF1 inhib – HSF1 inhibitors in luciferase reporter cells, primary screen, cell-based, NIH3T3, luminescence | NIH3T3-HGL HSE-luciferase, MG132-induced, luminescence 8 h; stronger effect = lower value | activity change, negative = inhibition, % at 7.5 µM (by protocol) | actives 0.77% (n = 300,000) | AID 2098, 2009;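 active = more than half of replicate wells show activity change below -50%, luminescence cut by over half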;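 also: luciferase reports HSF-1 transcriptional activity via heat shock element; 0% = median of DMSO wells and -100% = zero luminescence signal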
TWEAK-Fn14 inh – inhibitors of TWEAK-Fn14 signaling, primary screen, luciferase reporter cells, uHTS; actives 2% (n = 360,000); inhibition, % at 10 µM; TWEAK-stimulated Fn14 reporter cells, luciferase luminescence, 8 h; in the data active = inhibition above about 50%
TROY NFkB inh – inhibitors of TROY-driven NF-kB signaling, primary screen, Q293 LMP1-TROYcd cells, NF-kB luciferase, uHTS; Q293 LMP1-TROYcd NF-kB luciferase reporter, 4 h; inhibition, % at 10 µM; actives 0.98% (n = 360,000); AID 1347056, 2019;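 active = compounds whose plate-normalised and pattern-corrected inhibition of the luciferase reporter signal at the single screening dose is 50% or more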
HSF1 activator – HSF-1 activators, primary screen, NIH3T3-HGL cells, MG132 stress, luminescence, single point. NIH3T3-HGL HSF-1 luciferase reporter, 8 h; 100% = twice DMSO control signal. activation, % at 9 µM. actives 1.7% (n = 300,000);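 active = mean replicate activation of at least 50% with a set share of replicates each reaching 50%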;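 also: 0% = median of the neutral control wells and 100% = twice that signal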
LGR2 inh – inhibitors of bursicon-induced LGR2 CRE-luciferase signal, primary screen, cell-based, HEK293, CRE-luciferase reporter, bursicon stimulation; bursicon-stimulated, 4 h; inhibition, % at 9.99 µM; Drosophila bursicon receptor LGR2 (rickets); actives 0.35% (n = 380,000);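 active = drop in luminescence signal, shown as inhibition above about 50% in the replicate tests, limit read from the data, passing the limit was not always enough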;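 also: agonist challenge used bursicon conditioned medium at about half maximal strength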
Active calls of the source: *; x = no result shown; ! = not active in a repeat. An excerpt weighted towards active compounds, which were near 3.6% of everything screened.

SMILES | EBV LMP1 NFkB | HSF1 inhib | TWEAK-Fn14 inh | TROY NFkB inh | HSF1 activator | LGR2 inh
Cc1ccc2[nH]cc(CCNC(=O)c3ccco3)c2c1 | -6 | -68* | -9 | -26 | -76 | 5
C[C@H]1CN([C@@H](C)CO)C(=O)c2cc(C#CC3CC3)cnc2O[C@H]1CN(C)Cc1cccc(C(=O)O)c1 | x | x | x | x | x | -22
COc1ccc(S(=O)(=O)Nc2ccc3c(c2)C(=O)N([C@H](C)CO)C[C@H](C)[C@H](CN(C)S(C)(=O)=O)O3)cc1 | x | x | x | x | x | -6
C[C@H]1CN([C@@H](C)CO)C(=O)Cc2cc(NC(=O)Nc3ccc4c(c3)OCO4)ccc2O[C@@H]1CN(C)CC1CCCCC1 | x | x | x | x | x | -29
O=C(C[C@H]1C=C[C@@H](NC(=O)Nc2cc(F)ccc2F)[C@@H](CO)O1)Nc1ccc(-c2ccccc2)cc1 | x | x | x | x | x | -11
CCc1ccccc1N(CC(=O)NCc1ccco1)C(=O)c1snc(C(N)=O)c1N | 55* | 2 | 9 | 23 | -7 | x
O=C(/C=C/c1ccccc1Cl)Nc1ccncc1 | -9 | 38 | -16 | -43 | 53* | -44
C[C@@H]1CN([C@@H](C)CO)C(=O)c2cc(NC(=O)Cn3cnnn3)ccc2O[C@H]1CN(C)Cc1ccncc1 | x | x | x | x | x | 8
CN(CC(=O)Nc1ccccc1Cl)C(=O)COC(=O)c1nc(Cl)c(Cl)c(Cl)c1Cl | -12 | 10 | 86* | 54* | 8 | -16
CCOC(=O)c1c(N)c2cc([N+](=O)[O-])ccc2n1C | 0 | -5 | -41 | -19 | 14 | -20
COc1ccc(NC(=O)N2CCCc3ccccc32)c(OC)c1 | 8 | 6 | 51* | 70* | 2 | 3
CC(=O)Nc1ccc(NC(=O)c2c(C)nn(Cc3ccccc3)c2Cl)cc1 | 5 | -2 | 3 | 6 | 26 | -6
O=S(=O)(Cc1ccccc1)N1CCCCN2[C@H](CO)[C@@H](c3ccc(-c4cccnc4)cc3)[C@@H]2C1 | x | x | x | x | x | 4
COc1ccc(NC(=O)Nc2nc3ccccc3s2)cc1 | -32 | 19 | -22 | -26 | 39 | -36
COc1ccc2oc(=O)c(C(=O)N3CCN(c4ccccc4)CC3)cc2c1 | -6 | 44 | -19 | -29 | 82* | -41
C[C@@H]1CCCCO[C@H](CN(C)C(=O)Nc2ccc3c(c2)OCO3)[C@H](C)CN([C@H](C)CO)C(=O)c2cc(NC(=O)Nc3ccc(F)cc3)ccc2O1 | x | x | x | x | x | -6
Cc1ccc(S(=O)(=O)N2CCC(=O)N2)cc1 | -5 | 2 | -11 | 5 | -7 | x
O=C(C[C@@H]1C=C[C@@H](NS(=O)(=O)c2ccc(F)cc2)[C@@H](CO)O1)NCc1ccc(Cl)c(Cl)c1 | x | x | x | x | x | 22
CCOC(=O)c1c(NC(=S)NCc2ccccc2)sc2c1CCN(C(=O)OCC)C2 | 1 | 36 | -1 | -11 | 72* | 3
COc1ccc(-n2c(-c3cnccn3)n[nH]c2=S)cc1 | -18 | -1 | 16 | -12 | -3 | x
CCSc1nnc(-c2ccc(S(=O)(=O)NCc3cccs3)cc2)o1 | 14 | -68* | -6 | 1 | -71 | 1
c1c2c(cc3sc(N4CCCCC4)nc13)OCO2 | 10 | 12 | 73* | -31 | 25 | x
CN1CCN(C(=O)C[C@@H]2C=C[C@H](NC(=O)Cc3ccccn3)[C@H](CO)O2)CC1 | x | x | x | x | x | -9
CC(C)CC#Cc1ccc2c(c1)O[C@@H](CN(C)CC1CCOCC1)[C@@H](C)CN([C@@H](C)CO)S2(=O)=O | x | x | x | x | x | 14
O=C1N=C(N2CCCCC2)SC1=C1CCCC1 | -18 | 0 | -38 | -25 | 16 | x
SMILES | EBV LMP1 NFkB | HSF1 inhib | TWEAK-Fn14 inh | TROY NFkB inh | HSF1 activator | LGR2 inh
CC1CN(C(=O)c2ccc(COc3ccc4ccccc4c3)o2)CC(C)O1 (configuration not stated) | -5 | 21 | -20 | -40 | 38 | -26
COc1cccc2cc(C(=O)N3CC(C)OC(C)C3)c(=O)oc12 (configuration not stated) | 0 | -7 | -2 | -8 | -8 | 0
Cc1ncoc1C(=O)N1CCCC(C(=O)Nc2cccc(-c3ccc(F)cc3)c2)C1 (configuration not stated) | -5 | 30 | -6 | -7 | 45 | -22
C[C@H](CO)N1C[C@H](C)[C@H](CN(C)C(=O)Nc2ccc3c(c2)OCO3)Oc2c(NC(=O)c3ccncc3)cccc2C1=O | x | x | x | x | x | 6
O=C(O)CN1C(=O)/C(=C\c2cc(Br)ccc2OCc2ccc(F)cc2)SC1=S | 4 | 21 | -71 | 27 | 70* | 11
CCOc1ccc(NC(=O)CN(C)C(=O)c2cc(C)on2)cc1OCC | 7 | 0 | 7 | 14 | -1 | -3
O=C(C[C@@H]1CC[C@@H](NC(=O)C2CCOCC2)[C@@H](CO)O1)Nc1ccccc1 | x | x | x | x | x | -21
COc1ccc(-c2nc3scc(-c4ccc(OC)c(OC)c4)c3c(=O)o2)cc1 | 13 | 5 | -6 | -21 | 20 | x
C=CCNC(=S)Nc1sc2c(c1C(=O)OCC)CCN(C(=O)OCC)C2 | 3 | 26 | 35 | 8 | 61* | 3
Cc1ccc(NC(=O)COc2ccccc2C=O)cc1Cl | -52 | 44 | 28 | -13 | 80* | 13
CCCOC(=O)c1ccc(-c2ccc(C=O)o2)cc1 | -31 | 29 | 32 | -25 | 66* | -39
CC(=O)N1CC2(C1)[C@H](c1ccc(-c3cccc(F)c3)cc1)[C@@H](CO)N2CC1CC1 | x | x | x | x | x | -7
Cc1cc(C)cc(Oc2ccc(-c3nnc(-c4ccccc4)o3)cc2[N+](=O)[O-])c1 | 5 | 4 | 101* | 87* | -5 | x
COc1cccc2c1C(=O)O/C2=C/c1ccc2c(c1)OCO2 | -12 | -31 | 63* | -10 | -34 | 62*
COC(=O)c1ccc(/C=C/C(=O)OCC(=O)Nc2sccc2C(N)=O)cc1 | 9 | x | 68* | 45 | x | x
